# Assay results from PubChem BioAssay (NCI).
# The panel holds about 83,000 compounds, 20% with a hit somewhere; the sample as a whole holds those more often.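 Testing used 96-well plates and a 48-hour single-concentration exposure. Example: -40 means 40% of the starting cells died.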 Active and inactive are the calls of the source. How the source made its calls: active means growth percent below 10; inactive means the rest.
# Tested on: HL-60(TB) leukemia
# Assay: NCI-60 one-dose screen, 48 h (100 = growth as untreated, 0 = no growth, -100 = all killed)
# Conditions: 10 µM unless noted
row,SMILES,growth
1,COc1ccc(N=Nc2c(N)nn3c(-c4ccc([N+](=O)[O-])cc4)ccnc23)cc1,85.7% (inactive)
2,Cc1ccc2c(N)c(C(=O)Nc3ccc(-c4ccccc4)cc3)sc2n1,38.7% (inactive)
3,COc1ccc(/C=N/NC(=O)Cn2nc(Cc3ccc(OC)cc3)c3onc(C)c3c2=O)cc1,27.6% (inactive)
4,CCOC(=O)c1ccc(NC(=S)NC(=O)c2ccc(NC(=O)C(C)C)cc2OC)cc1,46.3% (inactive)
5,Cc1ccc(C2CC(c3ccc(NC(=S)Nc4ccccc4)cc3)=NN2c2ccc(S(N)(=O)=O)cc2)cc1 (centres undefined),8.89% (active)
6,COc1cc(/C=C/C(=O)c2cnn(-c3cc(=O)[nH]c4ccccc34)c2C)cc(OC)c1OC,0.36% (active)
7,CC1(C)CC[C@]2(C(=O)O)CC[C@]3(C)C(=CCC4[C@@]5(C)C[C@@H](O)[C@@H]6OC(c7ccccc7F)OC[C@@]6(C)C5CC[C@]43C)C2C1 (some centres undefined),2.91% (active)
8,COc1ccc(-c2cc(C(=O)Oc3ccc(C=O)cc3OC)nn2-c2ccc(S(C)(=O)=O)cc2)cc1,86.5% (inactive)
9,COC(=O)c1cc(C(=O)C(Br)Br)n2c1ccc1c3ccccc3ccc12,76.2% (inactive)
10,Cc1ccc([C@H]2C(C(=O)c3ccc(Cl)cc3)C3(N[C@@H]2c2ccccc2)C(=O)Nc2ccc(Cl)cc23)cc1 (some centres undefined),34.1% (inactive)
11,CCCn1c(=O)c2[nH]c(-c3ccc(OCc4nc5ccc(C)cc5[nH]4)cc3)nc2n(CCC)c1=O,4.56% (active)
12,COc1cc(C2CC(c3cc(OC)c(OC)c(OC)c3)=NN2C(C)=O)ccc1OCc1ccc(F)cc1 (centres undefined),37.3% (inactive)
13,O=C1CCC(N2C(=O)c3cccc(NCCOCCOCCOCCC(=O)NCCCC(=O)NC(c4ccc5c(c4)OCO5)c4cc(Cl)c5cccnc5c4O)c3C2=O)C(=O)C1 (centres undefined),-14.1% (active)
14,COc1ccc(C(=O)/C=C/c2ccc(OC)c(OCc3ccccc3)c2)cc1OC,2.91% (active)
15,COc1ccc([C@H]2C(C(=O)c3ccc(Cl)cc3)C3(N[C@@H]2c2ccccc2)C(=O)Nc2ccc(Br)cc23)cc1 (some centres undefined),15.3% (inactive)
16,O=C(CNc1nc(-c2ccccc2)cs1)Nc1ccccc1,-30.5% (active)
17,Cc1cccc(NC(=O)CN2CCN(c3ncnc4c3cnn4-c3ccccc3)CC2)c1,88.3% (inactive)

row,SMILES,growth
1,CN1C(=O)N(C)C2SC(N/N=C/c3ccccc3F)=NC21 (centres undefined),1.5% (active)
2,O=S(=O)(Nc1ncccn1)c1ccc(-n2c(-c3ccccc3)nc(-c3ccccc3)c2-c2ccccc2)cc1,95.5% (inactive)
3,Cc1ccc(/C=C/c2n(Cc3ccc4ccccc4c3)c3ccccc3[n+]2Cc2ccc3ccccc3c2)cc1,-45.5% (active)
4,CSc1ccc(NC(=O)c2ccc3nnn(/C(C#N)=C/c4ccccn4)c3c2)cc1,2.93% (active)
5,Cc1nc2sccn2c1-c1nnc(SCC(C)C)o1,93.2% (inactive)
6,COc1ccc2[nH]cc(-c3cc(N)n4nc(-c5c[nH]c6ccccc56)cc4n3)c2c1,-44.7% (active)
7,COc1ccc(NC(=O)[C@H](C)N)cc1C(=O)Nc1cccc(C2CC(=O)c3c(cc(OC)c(OC)c3OC)O2)c1 (some centres undefined),69.8% (inactive)
8,COc1ccc2oc(=O)c(C3(C)NC(=O)c4c(/C=C/C(=O)OC(C)(C)C)cccc4N3)cc2c1 (centres undefined),-5.42% (active)
9,COc1ccc(-n2c(NC(=O)N3CCN(C)CC3)c(C#N)c3ccccc32)cc1,74.2% (inactive)
10,COc1ccc(C2OC[C@@]3(C)C4CC[C@]5(C)C(CC=C6C7CC(C)(C)CC[C@]7(C(=O)O)CC[C@]65C)[C@@]4(C)C[C@@H](O)[C@@H]3O2)cc1 (some centres undefined),46.9% (inactive)
11,COc1cc(-c2ccc(/C=N/NC(=O)c3[nH]c4ccc(Br)cc4c3-c3ccccc3)s2)cc(OC)c1OC,99% (inactive)
12,COc1c(B(O)O)cccc1-c1nc2ccc3cn[nH]c3c2c2c1CCCC2,47.6% (inactive)
13,O=C(c1ccc(Cl)cc1)C1[C@H](c2ccccc2Br)[C@@H](c2ccccc2)NC12C(=O)Nc1ccc(Br)cc12 (some centres undefined),-6.61% (active)
14,O=C(Nc1ccc(I)cc1)Nc1nc2ccc([N+](=O)[O-])cc2s1,-37.3% (active)
15,O=C(Nc1cc(Cl)cc(Cl)c1)Nc1cc(Cl)cc(Cl)c1,-15.1% (active)
16,O=C(/C=C/Nc1ccc(F)cc1F)c1ccc2c(c1)Nc1ccccc1S2,26.9% (inactive)
17,CNc1nc2ccccc2n2c(-c3ccc(O)c(O)c3)cnc12,-19.6% (active)
